From PubChem BioAssay (EPA / NIEHS)
Where “and” joins values, the source holds several entries; their conditions need not be identical. Equal values may be shown once. Results filed as inconclusive are left out. Calls of active or inactive are those of the source. How the source made its calls: active means hit-call score of the fitted dose curve at least 0.9, where 1 is the maximum; inconclusive means response in the unintended direction; inactive means score below 0.9.

Molecular target: Cellular tumor antigen p53 (Homo sapiens) (UniProt P04637)
Assay: TOX21_p53_BLA_p3_ratio: Tox21 HCT-116 p53 Agonism Beta-lactamase Assay, Ratio, Phase 3 (AID 2283596)
Procedure, shortened: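 Cells were seeded at 4000/well, rested 5 h at 37C, then dosed with DMSO compound solutions (217-fold dilution) for 16 h. CCF4-AM substrate was loaded for 2 h at room temperature, and the 460/530 nm emission ratio was fitted for gain of signal versus DMSO.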

Chain of Cellular tumor antigen p53 (Homo sapiens) (P04637 whole entry, looked up): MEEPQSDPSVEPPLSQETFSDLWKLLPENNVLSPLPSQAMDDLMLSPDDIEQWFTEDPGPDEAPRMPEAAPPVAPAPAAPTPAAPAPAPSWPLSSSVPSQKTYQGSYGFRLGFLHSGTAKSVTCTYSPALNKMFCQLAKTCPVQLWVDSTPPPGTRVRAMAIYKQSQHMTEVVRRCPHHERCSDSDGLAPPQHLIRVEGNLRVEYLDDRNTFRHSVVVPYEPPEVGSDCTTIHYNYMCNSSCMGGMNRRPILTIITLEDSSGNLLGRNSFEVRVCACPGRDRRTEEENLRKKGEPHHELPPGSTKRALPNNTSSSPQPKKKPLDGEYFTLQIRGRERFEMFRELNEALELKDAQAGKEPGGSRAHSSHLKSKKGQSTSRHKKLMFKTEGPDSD

Compound | AC50 | outcome
CC(C)C[C@H](NC(=O)[C@H](Cc1ccccc1)NC(=O)c1cnccn1)B(O)O | 10.5 nM (active) and 14.1 nM (active) | 
C#CCC(Cc1cnc2nc(N)nc(N)c2n1)c1ccc(C(=O)N[C@@H](CCC(=O)O)C(=O)O)cc1 (stereo partly drawn) | 0.661 µM (active) | 
NC(N)=NCc1cccc(I)c1 |  | inactive
O=C(Oc1cccc2cccnc12)c1ccccc1 |  | inactive
O=C(Nc1ccc(Cl)c(Cl)c1)C1CC1 |  | inactive
Oc1ccc(N=Nc2ccccc2)cc1 | 87.5 µM (active) | 
COC(=O)C1=C(C)NC(C)=C(C(=O)OCCN2CCN(C(c3ccccc3)c3ccccc3)CC2)C1c1cccc([N+](=O)[O-])c1 (stereo not drawn) |  | inactive
Cc1c(N(C)CS(=O)(=O)O)c(=O)n(-c2ccccc2)n1C |  | inactive
N#C/C(=C1/SC[C@@H](c2ccc(Cl)cc2Cl)S1)n1ccnc1 |  | inactive
C[C@]12C=CC(=O)C=C1[C@@H](F)C[C@@H]1[C@@H]2[C@@H](O)C[C@@]2(C)[C@H]1CC[C@]2(O)C(=O)CO | 43.5 µM (active) | 
CCCCCCCCCCCCCC[N+](C)(C)Cc1ccccc1 |  | inactive
CN[C@H]1CC[C@@H](c2ccc(Cl)c(Cl)c2)c2ccccc21 |  | inactive
O=C1Nc2ccc(Cl)cc2[C@@](C#CC2CC2)(C(F)(F)F)O1 |  | inactive
CC(=O)Oc1ccc2c(c1)CC[C@@H]1[C@@H]2CC[C@]2(C)[C@@H](O)CC[C@@H]12 |  | inactive
CC(C)C[C@H](NC(=O)[C@H](CCc1ccccc1)NC(=O)CN1CCOCC1)C(=O)N[C@@H](Cc1ccccc1)C(=O)N[C@@H](CC(C)C)C(=O)[C@@]1(C)CO1 | 0.121 µM (active) | 
CCCCCCCCCCCCCCCCC(C(=O)O)C(O)(CC(=O)O)C(=O)O (stereo not drawn) | 41.2 µM (active) | 
COc1cc([C@@H]2c3cc4c(cc3C(O[C@@H]3O[C@@H]5COC(c6cccs6)O[C@H]5[C@H](O)[C@H]3O)C3COC(=O)[C@@H]32)OCO4)cc(OC)c1O (stereo partly drawn) | 0.939 µM (active) | 
Cc1cc(-n2c(=O)[nH]c(=O)n(C)c2=O)ccc1Oc1ccc(S(=O)(=O)C(F)(F)F)cc1 |  | inactive
NC(=O)n1c(O)c(C(=O)c2cccs2)c2cc(Cl)ccc21 | 20.4 µM (active) | 
CCC(=C(CC)c1ccc(O)cc1)c1ccc(O)cc1 | 7.64 µM (active) | 

Compound | AC50 | outcome
CCC(C)n1ncn(-c2ccc(N3CCN(c4ccc(OC[C@H]5CO[C@](Cn6cncn6)(c6ccc(Cl)cc6Cl)O5)cc4)CC3)cc2)c1=O (stereo partly drawn) |  | inactive
C#C[C@]1(O)CC[C@H]2[C@@H]3CCc4cc(OC5CCCC5)ccc4[C@H]3CC[C@@]21C |  | inactive
Cc1ccc(/C=N/n2c(-c3ccccc3)csc2=S)cc1 |  | inactive
COC(=O)C1=C(C)NC(COC(N)=O)=C(C(=O)OC(C)C)C1c1cccc(Cl)c1Cl (stereo not drawn) |  | inactive
CC(C)(C)CC(C)(C)c1ccc(O)c(Cc2ccc(Cl)cc2Cl)c1 | 30.9 µM (active) | 
Cc1cc(Nc2ccccc2C(=O)O)ccc1Cl |  | inactive
COC(=O)C1=C(C)NC(C)=C(C(=O)OCC(C)=O)C1c1ccccc1[N+](=O)[O-] (stereo not drawn) |  | inactive
CCOC(=O)COc1ccc2c(=O)cc(-c3ccccc3)oc2c1 |  | inactive
NCCCC[C@H](NC(=O)[C@@H]1CCCN1C(=O)[C@@H]1CSSC[C@H](N)C(=O)N[C@@H](Cc2ccc(O)cc2)C(=O)N[C@@H](Cc2ccccc2)C(=O)N[C@@H](CCC(N)=O)C(=O)N[C@@H](CC(N)=O)C(=O)N1)C(=O)NCC(N)=O |  | inactive
COc1cc(C)c(/C=C/C(C)=C/C=C/C(C)=C/C(=O)O)c(C)c1C |  | inactive
NC(=O)C(=O)NN=Cc1ccc([N+](=O)[O-])o1 |  | inactive
C[C@@H](NCCCc1cccc(C(F)(F)F)c1)c1cccc2ccccc12 | 40.2 µM (active) | 
COCCOC(=O)C1=C(C)NC(C)=C(C(=O)OC/C=C/c2ccccc2)C1c1cccc([N+](=O)[O-])c1 (stereo not drawn) |  | inactive
COc1ccc(C(=O)CC(=O)c2ccc(C(C)(C)C)cc2)cc1 |  | inactive
Cc1ccc2c(Cl)cc(Cl)c(O)c2n1 |  | inactive
OC[C@]1(O)OC[C@@H](O)[C@H](O)[C@@H]1O |  | inactive
CCN(CC)CCNC(=O)c1c(C)[nH]c(/C=C2\C(=O)Nc3ccc(F)cc32)c1C |  | inactive
CC(C)=CCC1=C(O)c2ccccc2C(=O)C1=O | 1.27 µM (active) | 
C=C1C(CCl)(CCl)C2(Cl)C(Cl)C(Cl)C1(Cl)C2(Cl)Cl (stereo not drawn) | 86.4 µM (active) and 20.9 µM (active) | 

Tested on: not listed separately
Assay: TOX21_p53_BLA_p4_viability: Viability Assessment in the Tox21 HCT-116 p53 Agonism Beta-lactamase Assay, Phase 4 (AID 2283597);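 further: hits lower the luminescence signal meaning cytotoxicity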
Procedure, shortened: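 ATP content by CellTiter-Glo luminescence, 30 min RT, read after the beta-lactamase ratio step. Cells: HCT116, 4000/well, compound added after 5 h, exposure 16 h at 37C. Signal loss = reduced viability.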

Compound | AC50 | outcome
CC(C)C[C@H](NC(=O)[C@H](Cc1ccccc1)NC(=O)c1cnccn1)B(O)O | 128 nM (active) and 150 nM (active) | 
C#CCC(Cc1cnc2nc(N)nc(N)c2n1)c1ccc(C(=O)N[C@@H](CCC(=O)O)C(=O)O)cc1 (stereo partly drawn) | 0.385 µM (active) | 
NC(N)=NCc1cccc(I)c1 |  | inactive
O=C(Oc1cccc2cccnc12)c1ccccc1 |  | inactive
O=C(Nc1ccc(Cl)c(Cl)c1)C1CC1 |  | inactive
Oc1ccc(N=Nc2ccccc2)cc1 | 75.7 µM (active) | 
COC(=O)C1=C(C)NC(C)=C(C(=O)OCCN2CCN(C(c3ccccc3)c3ccccc3)CC2)C1c1cccc([N+](=O)[O-])c1 (stereo not drawn) |  | inactive
Cc1c(N(C)CS(=O)(=O)O)c(=O)n(-c2ccccc2)n1C |  | inactive
N#C/C(=C1/SC[C@@H](c2ccc(Cl)cc2Cl)S1)n1ccnc1 |  | inactive
C[C@]12C=CC(=O)C=C1[C@@H](F)C[C@@H]1[C@@H]2[C@@H](O)C[C@@]2(C)[C@H]1CC[C@]2(O)C(=O)CO |  | inactive
CCCCCCCCCCCCCC[N+](C)(C)Cc1ccccc1 | 27.9 µM (active) | 
CN[C@H]1CC[C@@H](c2ccc(Cl)c(Cl)c2)c2ccccc21 | 34.6 µM (active) | 
O=C1Nc2ccc(Cl)cc2[C@@](C#CC2CC2)(C(F)(F)F)O1 | 36.3 µM (active) | 
CC(=O)Oc1ccc2c(c1)CC[C@@H]1[C@@H]2CC[C@]2(C)[C@@H](O)CC[C@@H]12 |  | inactive
CC(C)C[C@H](NC(=O)[C@H](CCc1ccccc1)NC(=O)CN1CCOCC1)C(=O)N[C@@H](Cc1ccccc1)C(=O)N[C@@H](CC(C)C)C(=O)[C@@]1(C)CO1 | 0.759 µM (active) | 
CCCCCCCCCCCCCCCCC(C(=O)O)C(O)(CC(=O)O)C(=O)O (stereo not drawn) |  | inactive
COc1cc([C@@H]2c3cc4c(cc3C(O[C@@H]3O[C@@H]5COC(c6cccs6)O[C@H]5[C@H](O)[C@H]3O)C3COC(=O)[C@@H]32)OCO4)cc(OC)c1O (stereo partly drawn) |  | inactive
Cc1cc(-n2c(=O)[nH]c(=O)n(C)c2=O)ccc1Oc1ccc(S(=O)(=O)C(F)(F)F)cc1 |  | inactive
NC(=O)n1c(O)c(C(=O)c2cccs2)c2cc(Cl)ccc21 |  | inactive
CCC(=C(CC)c1ccc(O)cc1)c1ccc(O)cc1 |  | inactive

Compound | AC50 | outcome
CCC(C)n1ncn(-c2ccc(N3CCN(c4ccc(OC[C@H]5CO[C@](Cn6cncn6)(c6ccc(Cl)cc6Cl)O5)cc4)CC3)cc2)c1=O (stereo partly drawn) |  | inactive
C#C[C@]1(O)CC[C@H]2[C@@H]3CCc4cc(OC5CCCC5)ccc4[C@H]3CC[C@@]21C |  | inactive
Cc1ccc(/C=N/n2c(-c3ccccc3)csc2=S)cc1 |  | inactive
COC(=O)C1=C(C)NC(COC(N)=O)=C(C(=O)OC(C)C)C1c1cccc(Cl)c1Cl (stereo not drawn) | 35.2 µM (active) | 
CC(C)(C)CC(C)(C)c1ccc(O)c(Cc2ccc(Cl)cc2Cl)c1 | 10.9 µM (active) | 
Cc1cc(Nc2ccccc2C(=O)O)ccc1Cl | 31.9 µM (active) | 
COC(=O)C1=C(C)NC(C)=C(C(=O)OCC(C)=O)C1c1ccccc1[N+](=O)[O-] (stereo not drawn) |  | inactive
CCOC(=O)COc1ccc2c(=O)cc(-c3ccccc3)oc2c1 |  | inactive
NCCCC[C@H](NC(=O)[C@@H]1CCCN1C(=O)[C@@H]1CSSC[C@H](N)C(=O)N[C@@H](Cc2ccc(O)cc2)C(=O)N[C@@H](Cc2ccccc2)C(=O)N[C@@H](CCC(N)=O)C(=O)N[C@@H](CC(N)=O)C(=O)N1)C(=O)NCC(N)=O |  | inactive
COc1cc(C)c(/C=C/C(C)=C/C=C/C(C)=C/C(=O)O)c(C)c1C |  | inactive
NC(=O)C(=O)NN=Cc1ccc([N+](=O)[O-])o1 | 42.3 µM (active) | 
C[C@@H](NCCCc1cccc(C(F)(F)F)c1)c1cccc2ccccc12 | 15.2 µM (active) | 
COCCOC(=O)C1=C(C)NC(C)=C(C(=O)OC/C=C/c2ccccc2)C1c1cccc([N+](=O)[O-])c1 (stereo not drawn) |  | inactive
COc1ccc(C(=O)CC(=O)c2ccc(C(C)(C)C)cc2)cc1 |  | inactive
Cc1ccc2c(Cl)cc(Cl)c(O)c2n1 | 13.7 µM (active) | 
OC[C@]1(O)OC[C@@H](O)[C@H](O)[C@@H]1O |  | inactive
CCN(CC)CCNC(=O)c1c(C)[nH]c(/C=C2\C(=O)Nc3ccc(F)cc32)c1C | 17.7 µM (active) | 
CC(C)=CCC1=C(O)c2ccccc2C(=O)C1=O |  | inactive
C=C1C(CCl)(CCl)C2(Cl)C(Cl)C(Cl)C1(Cl)C2(Cl)Cl (stereo not drawn) | 67.2 µM (active) and 17.1 µM (active) | 
